# Measurements reported in PubChem BioAssay (Tox21).
# Inconclusive results are not listed. Entries that show only a call come without a potency. Unmarked numbers belong to inactive results. Activity calls are given as the source filed them. Calls come from the whole dose curve; as a rule, active = well fitted cell-killing curve with a large enough effect in the repeat runs; inconclusive = weak or mixed curves; inactive = flat fitted curve, though single readings scatter.
# Assay: qHTS assay to identify small molecule antagonists of the TGF-beta/Smad signaling pathway - cell viability counter screen (AID 1346824); note: nearly all actives have a fitted effect of over 50% in size
# Settings: SBE-bla HEK293T viability, CellTiter-Glo luminescence; series mostly up to 76.8 µM
# Excerpt: U.S. Tox21 Program National Center for Advancing Translational Sciences [NCATS] NIH Chemical Genomics Center [NCGC] U.S. Environmental Protection Agency [EPA] National Institutes of Environmental Health Sciences [NIEHS] National Toxicology Program [NTP] U.S. Food and Drug Administration [FDA] Tox21 Assay Overview: Transforming growth factor beta (TGF-beta) superfamily consists of a large number of structurally related dimeric proteins that act as hormones or local mediators in regulating a wide range of biological functions. This superfamily includes TGF-betas themselves, the bone morphogenetic proteins (BMPs) and the activins. These ligands induce oligomerization of serine/threonine receptor kinases and phosphorylate the cytoplasmic signaling molecules of Smad protein family. CellSensor SBE-bla HEK 293T cell line (Life Technologies, Carlsbad, CA), responsive to TGF-beta was used to screen Tox21 10K compound library for identification of agonists/antagonists of the Smad signaling pathway. This cell line contains a beta-lactamase reporter gene under control of the Smad binding element (SBE) stably integrated into HEK 293T cells. Also cytotoxicity of the compounds was tested in parallel by measuring the cell viability using CellTiter-Glo assay system in the same wells.
# Tox21 Assay Protocol Summary: SBE-bla HEK 293T cells were dispensed at 4,000/well in 5 uL of assay medium into black wall/clear-bottom 1536-well plates using a Multidrop Combi (ThermoFisher Scientific, Waltham, MA) dispenser. After the assay plates were incubated at 37 C and 5% CO2 for an overnight, 23 nL of compounds dissolved in DMSO, positive controls or DMSO only was transferred to the assay plate by a Pintool station (Kalypsys, San Diego, CA). Compound transfer was followed by the addition of 1 uL of 0.25 ng/mL TGF-beta1 or assay buffer using two separate tips of Flying Reagent Dispenser (FRD, Aurora Discovery, San Diego, CA). The assay plates were incubated at 37 C and 5% CO2 for 5 hr. One uL of LiveBLAzer B/G FRET substrate (Life Technologies) was added using a Flying Reagent Dispenser (FRD, Aurora Discovery, San Diego, CA) and the plates were incubated at room temperature for 2 hr. Fluorescence intensity (405 nm excitation, 460 nm and 530 nm emissions) was measured using an Envision plate reader (PerkinElmer, Shelton, CT). For cytotoxicity read, 4 uL of CellTiter-Glo reagent (Promega Corporation, Madison, WI) was added to each well of the assay plates using FRD. After 30 min incubation at room temperature, the luminescence intensity was measured using ViewLux plate reader (PerkinElmer).
# Potency is the fitted concentration of half-maximal effect.
SMILES,Potency,"viability change, negative = cytotoxic"
CCCCCCCCCCOCC(O)CN (stereo not given),inactive,
Cc1occc1SSc1ccoc1C,inactive,
CC[N+](CC)(CC)Cc1ccccc1,inactive,
ClC/C=C\CCl,inactive,
C[Si](C)(C)Cl,inactive,
CN1[C@@H]2CC[C@H]1CC(OC(=O)C(CO)c1ccccc1)C2 (stereo not given in full),inactive,
CC(=O)OC1CCCCC1,inactive,
CCCCCCCC(=O)OCC,inactive,
Cn1cnc2ncnc(N)c21,inactive,
CN(C)c1ccc(N=Nc2ccccc2C(=O)O)cc1,inactive,
Cc1oc(-c2ccccc2)nc1CCOc1ccc(C[C@H](Nc2ccccc2C(=O)c2ccccc2)C(=O)O)cc1,inactive,
CCCCCCCC(OC)OC,inactive,
Cn1cccc1,inactive,
CCCCCCCCCCCCCCCCCO,,-8.2% [at 15.8 µM]
CCN(CC)CCSC(=O)C(c1ccccc1)c1ccccc1,inactive,
CC(COC(=O)c1ccccc1)OC(=O)c1ccccc1 (stereo not given),inactive,
O=C[C@H](O)[C@H](O)[C@H](O)CO,inactive,
C/C=C/C(=O)C1=C(C)CCCC1(C)C,inactive,
O=S(=O)(O)CCCN1CCOCC1,inactive,
CO[Si](CCC1CCC2OC2C1)(OC)OC (stereo not given),inactive,

SMILES,Potency,"viability change, negative = cytotoxic"
Cc1c(C)n(Cc2ccccc2)c2ccc(C(=O)OCCN(C)C)cc12,inactive,
Cc1cccc(N(C)C)c1,inactive,
O=C(Nc1ccc(Cl)c(Cl)c1)c1cc(Cl)cc(Cl)c1O,19.5 µM (active),
c1cc[nH]c1,inactive,
CCc1ccc(O)c(C(C)(C)C)c1,inactive,
CCCCCCCC(C)=O,inactive,
CCOC(OCC)C(=O)c1ccccc1,inactive,
O=C1NC2CCCCN2C12CCN(CCCN1c3ccccc3CCc3ccc(Cl)cc31)CC2 (stereo not given),inactive,
Nc1ccc2cc3ccc(N)cc3nc2c1,inactive,
CCCCCCCCCCCC(=O)N(CC)CC,inactive,
C[C@@H]1CC[C@H]2C(C)(C)[C@H]3C[C@@]12CC[C@@]3(C)O,inactive,
CCCCCCCC/C=C\CCCCCCCC(=O)NCc1ccc(O)c(OC)c1,inactive,
CC(C)(c1cc(Br)c(O)c(Br)c1)c1cc(Br)c(O)c(Br)c1,inactive,
CC(=O)c1ccccc1N,inactive,
CCN=C1C=CC(=C(c2ccc(N(CC)CC)cc2)c2ccc(N(CC)CC)cc2)c2ccccc21,27.4 µM (active),
COC(=O)CC#N,inactive,
CC=O,25.7 µM (active),
Brc1ccccc1-c1ccccc1,inactive,
Oc1cc2ccccc2cc1O,inactive,
Cc1ccc2ccc3cccc4ccc1c2c34,inactive,
